# Laboratory results: ChEMBL document CHEMBL4513216, “Probing the Open Global Health Chemical Diversity Library for Multistage-Active Starting Points for Next-Generation Antimalarials” (ACS Infect Dis, 2020)
# Hit rate of the full screen: of about 68,000 compounds, about 2,700 (4%) showed an effect of 50% or more. This is one part of a sample in which strong results are shown more often than they occur.
# Test system: Plasmodium berghei
# Test: Screen against P. berghei liver stage (PbLuc), transformed with Luciferase, at 2uM
# Assay type: functional, HepG2
# Conditions: tested at 2 uM
row,SMILES,INHIBITION [%]
1,CNS(=O)(=O)c1ccc(CN2CCN3CCNC(=O)C3C2)cc1 (stereo unspecified),-43.5
2,COc1cccc(-n2nnc(C(=O)N3CCC(C(N)=O)CC3)c2C)c1,56.78
3,CCn1cc(S(=O)(=O)NC2CCCN(CCCc3ccccc3)C2)cn1 (stereo unspecified),7.21
4,CCC(C)n1cnc(S(=O)(=O)N(C)C)c1 (stereo unspecified),-15.03
5,CN(C)C(=O)CN1CCC2(C1)CN(CC1CCOC1)C2 (stereo unspecified),-54.01
6,CN(C)C(=O)CN1CC=C(c2cnn(Cc3ccccc3)c2)CC1,21.95
7,NC(=O)c1sc2ccccc2c1C1CCN(S(=O)(=O)N2CCOCC2)C1 (stereo unspecified),-18.15
8,O=C1Nc2ccccc2CNC12CCN(CC1CCNC1)CC2 (stereo unspecified),21.69
9,Cc1nc(N(C)C)nc2c1COCC21CCN(CC2CC2)C1 (stereo unspecified),-54.51
10,Cc1cn(CC(=O)NC2CCC(C(=O)O)CC2)c2ccccc12 (stereo unspecified),0.13
11,CCC(C)N(Cc1ccncc1)C(=O)CCC(=O)OC (stereo unspecified),-28.11
12,Cn1cc(CN2CCCC3(CCN(c4cccnc4)C3=O)C2)cn1 (stereo unspecified),-7.09
13,CCc1csc(C2CCCN(C(=O)C3=NN(CC)C(=O)CC3)C2)n1 (stereo unspecified),3.9
14,Cn1ccc(C(=O)NC2CCC23CCN(C(=O)c2ccccn2)CC3)c1 (stereo unspecified),53.29
15,Cc1cc2c(=O)n3c(nc2s1)CCN(C(=O)c1cn(C)nc1C)CC3,66.16
16,O=C(C1CC(c2ccccc2)=NO1)N1CCCCc2ccccc21 (stereo unspecified),24.84
17,CC(C)N(CCC#N)C(=O)c1cnc(-c2ccc3c(c2)OCO3)s1,37.87
18,Cc1ccsc1-c1nccn1CCN(C)S(C)(=O)=O,4.48
19,Cc1cnccc1CN1C[C@@H](O)[C@H](Oc2cccc(F)c2)C1,8.5
20,OC1(Cn2ccc3ncccc32)CCN(Cc2ccccc2F)CC1,22.81
21,Cc1ccc(CN(C)C(=O)Cn2nc(-c3ccc(F)cc3)oc2=O)cc1,5.28
22,CC(C)CN(C)Cc1c[nH]nc1-c1ccc(F)cc1F,-22.69
23,CC(c1nc(C2CC2)no1)N1CCc2c(ncn2C2CC2)C1 (stereo unspecified),-40.15
24,O=C(NCCc1ccccc1Cl)NCC1(O)CCSC1 (stereo unspecified),-41.73
25,CCn1nc(C)cc1C(=O)N1C[C@@H]2C[C@@H](c3nnc(C)[nH]3)O[C@@H]2C1,24.23
26,CNC(=O)C1CCN(c2ncnc3c2CCN(C(=O)C2CC2)C3)C1 (stereo unspecified),16.53

row,SMILES,INHIBITION [%]
1,CC(C)C(CNCc1cccc2c1OCO2)N1CCOCC1 (stereo unspecified),21.72
2,COCCO[C@H]1CCN(C(=O)c2ccoc2C)[C@H]1Cc1cnn(C)c1,5.35
3,Cc1cnn(CC2CCCCN2C(=O)c2csc(C)n2)c1 (stereo unspecified),53.58
4,CNc1cc(C)nc(NC2CCCN(C3Cc4ccccc4C3)C2)n1 (stereo unspecified),8.26
5,NC(CC1CCCC1)c1ccccc1 (stereo unspecified),10.24
6,Cc1cc(C(=O)N2CCC(Nc3cccnc3)CC2)c(C)s1,22.36
7,Cc1ccc(C(=O)NC2CCCN(S(C)(=O)=O)C2)c(=O)[nH]1 (stereo unspecified),-34.79
8,O=C(C1CCCc2[nH]ncc21)N1CCCC1 (stereo unspecified),-10.01
9,COc1ccc(OC)c(CNC(=O)N2CCC(n3cncn3)CC2)c1,3.06
10,C[C@]1(O)CCN(Cc2ncccc2F)C[C@@H]1Oc1cccc(F)c1,14.47
11,CN(CCCNC(=O)N1CCCC1c1ccsc1)c1ccccn1 (stereo unspecified),63.95
12,CCc1nnc2n1CCN(C(=O)C(C)COCc1ccccc1)C2 (stereo unspecified),-32.2
13,CC(=O)c1cc(CC(=O)N2CCN(CCOc3ccccc3)CC2)cs1,-18.33
14,CC(=O)NCCNC(=O)NCCCc1cccc(F)c1,31.55
15,O=C(c1ccc(F)cc1)N1CCN2C[C@H](OCc3ccccn3)C[C@H]2C1,15.58
16,Cc1cc(NCc2ccco2)nc2[nH]nc(N)c12,-0.89
17,CO[C@@H]1CO[C@@]2(CCCN(Cc3nc(C)cs3)C2)C1,-61.54
18,COCCNC(=O)CSCc1nc(O)c2cc(C(C)C)sc2n1,-43.28
19,Cc1ccc(C(=O)N2CCN(Cc3ccc(C#N)cc3)CC2)n1C,28.18
20,CCc1c(C)nn2c(O)cc(C3CCN(C(=O)C4CC4)C3)nc12 (stereo unspecified),11.53
21,CC[C@@]1(O)CCN(CCCOc2ccc(C(N)=O)cc2)C[C@H]1O,-15.75
22,O=C(Nc1ccccc1)[C@H]1O[C@H](CCN2CCNCC2)CC[C@@H]1O,51.81
23,CNC(=O)Cc1ccccc1NC(=O)C1CCN(C2CCCCC2)C1 (stereo unspecified),-0.39
24,COc1cccc(CN(C)Cc2cc(C#N)ccc2F)c1OC,56.49
25,CCOC(=O)c1sc2ccsc2c1CNC(=O)CCOC,27.47
26,CN(C)C(=O)[C@H]1C[C@H]2OCC[C@H]2N(Cc2ccc(F)cc2)C1,35.38

row,SMILES,INHIBITION [%]
1,O=C(c1ccsc1)N1CCC(Nc2cccnn2)CC1,2.8
2,CC(C)CC(=O)N1CC[C@H]2N(C)CC[C@@]2(C(=O)Nc2ccccc2)CC1,11.87
3,COCCN1CCc2ncnc(NC(C)C)c2CC1,3.6
4,COc1cc(C)nc(N2CCN(C(=O)COCC3CC3)CC2)n1,4.19
5,COc1cccc(-c2noc(C3CCN(CC4CCCCC4)C3)n2)c1 (stereo unspecified),30.29
6,CN(C)C(=O)CN1CCOCC2(CCN(CC3CCOCC3)CC2)C1,12.68
7,O=C(NCC1CC1)C1CCC2(CCN(C(=O)c3cccnc3)CC2)O1 (stereo unspecified),22.71
8,Cn1cnnc1S(=O)(=O)C1CCN(S(=O)(=O)c2ccc(F)c(Cl)c2)CC1,60.09
9,c1ccc(Oc2cccc(OC34CCCN(CC3)C4)c2)cc1 (stereo unspecified),43.72
10,CCc1cc(N2CCC(n3cc(C(=O)NCC(C)C)nn3)CC2)ncn1,-71.68
11,Cc1nc(CC(C)C)cc(C(=O)N2C[C@@H](N(C)C)[C@H](C(C)C)C2)n1,0.55
12,O=C(c1ccc(-c2nc[nH]n2)cc1)N1CCOC(C(F)(F)F)C1 (stereo unspecified),50.91
13,CC(=O)N1CCC(NC(=O)c2cc(Cl)ccc2-n2cnnn2)CC1,53.19
14,CCC(CNC(=O)NCc1cc[nH]n1)N1CCCC1 (stereo unspecified),76.6
15,Cc1cnn(CC(C)NCc2nc(-c3cccs3)no2)c1 (stereo unspecified),-41.76
16,O=C(c1c[nH]c(=O)cn1)N1C[C@H]2CC[C@@H](C1)N(Cc1ccccc1)C2,24.51
17,O=C(CCCn1cncn1)N1CCCC1c1nc(-c2ccccc2)no1 (stereo unspecified),48.21
18,Cn1cc(CN2CC[C@H]3O[C@@H](C(=O)NC4CC4)CC[C@H]32)cn1,-43.66
19,CO[C@@H]1CCC[C@@H](NC(=O)CCCn2cncn2)[C@H]1O,-32.51
20,O=C(NCc1cccc(F)c1F)c1cc(CN2CCCC(O)C2)on1 (stereo unspecified),-81.33
21,CN(C)Cc1cnc2n1CCN(C(=O)NC1CCCC1)CC2,16.03
22,CCc1cnc(CN(C)C2CCN(Cc3nnc(C4CC4)n3C)C2)o1 (stereo unspecified),-11.16
23,CNS(=O)(=O)c1ccc(C(=O)NCCNc2ncccn2)cc1,-75.02
24,CCOCC1CN(Cc2cnn(C)c2)Cc2nn(C)cc21 (stereo unspecified),19.44
25,CNC(=O)CCOC(=O)c1cccc(-n2ccc(C(F)(F)F)n2)c1,13.1
26,COCCO[C@@H]1CCN(C(=O)c2ccc[nH]2)[C@H]1Cc1cnn(C)c1,66.69

row,SMILES,INHIBITION [%]
1,CCC[C@H]1CN(c2cncc(C(=O)N3CCCCC3)n2)C[C@@H]1N(C)C,-16.39
2,O=C(Cn1cccn1)NCC1CCN(Cc2cc3ccccc3[nH]2)C1 (stereo unspecified),-0.59
3,COc1ccc(C(=O)N2CC(c3ccncc3)C2)c(OC)c1OC,45.56
4,Cc1noc(C)c1CNCC1COCc2c(-c3ccoc3)nnn2C1 (stereo unspecified),22.84
5,CC(C)(C)OC(=O)NCCNC(=O)c1ccc2cc[nH]c2c1,13.72
6,Cc1cc(NC(=O)NCC(C)N2CCOCC2)n(C)n1 (stereo unspecified),25.53
7,Cc1noc(C)c1CN1CCc2ncnc(-c3ccoc3)c2CC1,-15.88
8,c1cnc(N2C[C@H]3CCN(Cc4ccncc4)C[C@H]3C2)nc1,-20.87
9,Cc1ccc(C2(O)CCN(C(=O)CCn3ccc(=O)[nH]c3=O)CC2)nc1,-3.56
10,Cc1cc(C2CCCN(S(=O)(=O)c3cn[nH]c3)C2)ccn1 (stereo unspecified),49.07
11,CCC1c2ccsc2CCN1Cc1cc2c(cc1OC)OCCO2 (stereo unspecified),10.03
12,Cn1cc(S(=O)(=O)NCc2ccsc2)cn1,-18.65
13,CS(=O)(=O)c1cccc(S(=O)(=O)NC(=O)CCC2CCCCC2)c1,-10.29
14,Cc1cnn(CC2CCCN2c2ncnc3ccsc23)c1 (stereo unspecified),53.33
15,OC1(CN2CCCC(Cn3cncn3)C2)CCCCC1 (stereo unspecified),19.9
16,CC(=O)NCCCSC1CCN(c2ccccc2F)C1=O (stereo unspecified),75.22
17,Cc1noc(C)c1CN1CC[C@@H]2O[C@@H](COCC(C)C)CC[C@@H]21,13.87
18,COC1COC2(CCN(Cc3cccc(Cl)c3)CC2)C1 (stereo unspecified),23.81
19,Cn1cc(C(=O)OCC(N)=O)c(-c2ccc(F)cc2F)n1,19.59
20,Cc1noc(C)c1CNCc1ccccc1N(C)C1CCN(C)CC1,50.46
21,CC(C)CS(=O)(=O)N1C[C@@H]2C[C@H](C(=O)NCc3ccccc3)[C@H](C1)O2,75.33
22,CO[C@H]1CN(C(=O)c2ccc3oc(C)cc3c2)CC[C@@]12CCCO2,27.16
23,CC(C)[C@@H]1CN(C(=O)C2(c3ccccc3)CCN(C)CC2)C[C@H]1C(=O)O,31.51
